# PubChem BioAssay (NCI)
# About 83,000 compounds went through this panel and 20% of them were active in at least one assay; those are over-represented in the sample as a whole.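 Percent growth is the endpoint: 0 to 100 indicates growth inhibition (40 means 60% inhibition), 0 means no net growth, and negative values indicate cell death.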 Values without a mark were called inactive. Activity calls are given as the source filed them. The calls were made as follows: active = growth percent below 10; inactive = the rest.
# Test system: HL-60(TB) leukemia
# Assay: NCI-60 one-dose screen, 48 h (100 = growth as untreated, 0 = no growth, -100 = all killed)
# Details: 10 µM unless noted
row,SMILES,growth
1,Nc1c(C(=O)Nc2cccc(Cl)c2)sc2nc3c(cc12)C(O)CCC3 (stereo not given),2.96% (active)
2,Cc1cc(Cl)ccc1Nc1nc(C(F)(F)F)ccc1C(=O)N/N=C/c1cccc(O)c1,4.08% (active)
3,Cc1nn(-c2ccccc2)c2nc3c(nc12)C1=NCCN1C(c1ccc(Cl)cc1)N3 (stereo not given),70.7%
4,COc1cc(/C=C2\COc3ccc(O)cc3C2=O)cc(OC)c1,18.4%
5,CCCCCCCCCCN1CC2CCCCC2C1 (stereo not given),68.5%
6,CC(C)CCC[C@@H](C)[C@H]1CC[C@H]2[C@@H]3CC=C4c5sc(Nc6cc(C(F)(F)F)cc(C(F)(F)F)c6)nc5CC[C@]4(C)[C@H]3CC[C@]12C,101%
7,CCCCCCCCCCCCCOC(=O)c1c(C)[nH]c(/C=C2\N=C(c3ccc[nH]3)C=C2OC)c1C,9.46% (active)
8,CSC1SCC2C(=O)N(C)C(C(C)C)C(=O)OCC(NC(=O)c3cnc4ccccc4n3)C(=O)NC(C)C(=O)N(C)C1C(=O)N(C)C(C(C)C)C(=O)OCC(NC(=O)c1cnc3ccccc3n1)C(=O)NC(C)C(=O)N2C (stereo not given),-51.1% (active)
9,COc1c(C(=O)/C=C/c2ccc(C)o2)c(O)cc2occc12,44.6%
10,C1CN(CC2CCC(CN3CCOCC3)O2)CCO1 (stereo not given),87%
11,COc1ccc(C2=C(c3cccc(OC)c3)C(=O)c3ccc(C)nc3C2=O)cc1,41.1%
12,NS(=O)(=O)c1ccc(Br)cc1,96.2%
13,CC(=O)CC(=O)SC1=NCCS1,107%
14,O=C(CCc1nnc2sc(Cc3ccccc3Cl)nn12)c1nc2ncccc2[nH]1,116%
15,C=C1C(=O)O[C@H]2[C@H]1CC/C(COC(=O)NCc1c[nH]c3ccccc13)=C\CC[C@@]1(C)O[C@@H]21,-46.8% (active)
16,COc1ccc(OC)c(Nc2nnc(-c3ccc(Cl)cc3)o2)c1,94.8%
17,COc1ccc(C(=O)/C=C/c2cc(-c3cc(OC)c(OC)c(OC)c3)n[nH]2)cc1,23.2%
18,CCN(C(=O)c1ccc2c3c(cccc13)C=C2)c1ccccc1,86.4%
19,C#CCO[C@H]1CC(CC#C)(CC#C)C(=O)[C@@H]2[C@H]1[C@H]1C[C@@H]3[C@@]4(C)CCC[C@@](C)(C(=O)OC)[C@@H]4CC[C@@]23C=C1C(C)C,54.8%
20,C1=C2CCCC3=Cc4ccccc4OC23Oc2ccccc21,8.47% (active)

row,SMILES,growth
1,O=C1/C(=C/c2ccc(OCc3ccccc3)cc2)Oc2cc(OCCN3CCCCC3)ccc21,80.9%
2,CCCCCCCCCCCCCCCCC(=O)O,101%
3,O=C1Nc2ccccc2/C1=N/N1C(=O)CN(CCCl)C1=O,96.3%
4,NC(=O)c1cc(Cl)ccc1NC(=O)COc1ccccc1,-0.779% (active)
5,C=C(Cl)C(=NC(C)(C)C)Nc1ccccc1C,43.3%
6,CCCNCCC(C)=O,108%
7,[O-]c1c[n+](-c2ccc(Cl)cc2)no1,89.4%
8,C=CC[N+](C)(C)C,107%
9,COc1ccc2c(c1)sc1nc(-c3ccccc3)c(-c3ccsc3)n12,14.2%
10,CC(C)NC(=O)N1C(=O)CCC1NNC(=O)c1ccc([N+](=O)[O-])cc1 (stereo not given),107%
11,CC(C)(C)c1ccc(OCCCCCCCN2CCNCC2)cc1,-40.7% (active)
12,CC(C)c1ccc(/C=N/Nc2nc3ccccc3s2)cc1,98%
13,CC(C)(C)CC(C)(C)Nc1c(-c2ccc(C(F)(F)F)cc2)nc2cnccn12,79.4%
14,O=C(/C=C/C12c3ccccc3C(c3ccccc31)C1C(=O)NC(=O)C12)c1ccc(Cl)cc1Cl (stereo not given),-8.27% (active)
15,CC(=O)Nc1ccc(-c2ccc3c(c2)NC(=O)/C3=C\c2ccc[nH]2)cc1,95.5%
16,C=C1C(=O)O[C@H]2[C@H]1CC/C(COC(=O)c1ccccc1)=C\CC[C@@]1(C)O[C@@H]21,-59.5% (active)
17,O=C1c2c(c3c4cccc(F)c4[nH]c3c3ccc4ccccc4c23)C(=O)N1O,31%
18,CC/C(=C\c1ccc(N(C)C)cc1)c1nc2ccccc2c(=O)[nH]1,179%
19,CC(=O)CSc1ncnc2nc[nH]c12,103%
20,c1coc([C@@H]2C[C@@H]3Cc4ccc5ccccc5c4N2O3)c1,100%
